# Source: the supplement of paper PMC10933113
# ± gives the uncertainty stated by the source.
# System: THP-1
# Test: CD54 surface expression induction over DMSO control (% over DMSO); higher = stronger dendritic cell activation
# Conditions: exposure time: 24 h
# Method: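 hCLAT-like CD54 and CD86 surface expression on THP1 cells after 24 h exposure at a single concentration (highest non-cytotoxic concentration, or 100-200 µM if not cytotoxic). Flow cytometry (iQue) was run on 5,000 live cells.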
structure (smiles),measurement,value
"CC(C)(C)c1cc(O)c(C(C)(C)C)cc1O [2,5-Di-tert-butylbenzene-1,4-diol] (100 µM)",CD54 surface expression induction,38.2 ± 50
